Measured values taken from PubChem BioAssay (Tox21).
Results filed as inconclusive are left out. The source made the active and inactive calls. Calls come from the whole dose curve.

How the values were obtained:
[1] = target: Acetylcholinesterase (Homo sapiens) (UniProt P22303); experiment: Acetylcholinesterase (AChE) small molecule antagonists: colormetric cell-based qHTS assay (AID 1347395); note: nearly all actives have a fitted effect of over 30% in size
How it was run: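 SH-SY5Y cells, plated overnight at 37 C, were exposed to compounds for 30 min at 37 C and 5% CO2. Acetylthiocholine plus DTNB was then added, and thiocholine from endogenous AChE was quantified colorimetrically after 90 min at 37 C.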

[2] = target: Acetylcholinesterase (Homo sapiens) (UniProt P22303); experiment: Acetylcholinesterase (AChE) small molecule antagonists: enzyme-based qHTS assay (AID 1347397); details: Potency: AChE enzyme activity inhibition; outcome: AChE enzyme activity inhibition; note: nearly all actives have a fitted effect of over 55% in size
How it was run: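 Colorimetric DTNB read-out of thiocholine released from acetylthiocholine by recombinant human AChE (50 mU/mL as dispensed). Compounds were preincubated 30 min at RT before substrate/DTNB addition, with a 10 min RT reaction.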

[3] = target: Acetylcholinesterase (Homo sapiens) (UniProt P22303); experiment: Acetylcholinesterase (AChE) small molecule antagonists: fluorescence cell-based qHTS assay (AID 1347398); details: Potency: AChE activity; outcome: AChE activity; note: nearly all actives have a fitted effect of over 50% in size
How it was run: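 SH-SY5Y, 2,000 cells/well, attached overnight; cmpd 30 min 37 C; acetylthiocholine/Thiolite Green cocktail 40 min RT; fluorescence Ex/Em 490/520 nm.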

[4] = target: Acetylcholinesterase (Homo sapiens) (UniProt P22303); experiment: Acetylcholinesterase (AChE) small molecule antagonists: enzyme-based qHTS assay with human liver microsomes (AID 1347399); details: Potency: qHTS inhibition; outcome: qHTS inhibition; note: nearly all actives have a fitted effect of over 60% in size
How it was run: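 Recombinant human AChE (50 mU/mL in the enzyme mix) and human liver microsomes (0.25 mg/mL final) were preincubated with compound and NADPH (0.25 mg/mL final) for 30 min at 37 C. Acetylthiocholine/DTNB was then added; thiocholine was read colorimetrically after 10 min at room temperature.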

Measured: Potency

Sequence of Acetylcholinesterase (Homo sapiens) (P22303 whole entry, looked up): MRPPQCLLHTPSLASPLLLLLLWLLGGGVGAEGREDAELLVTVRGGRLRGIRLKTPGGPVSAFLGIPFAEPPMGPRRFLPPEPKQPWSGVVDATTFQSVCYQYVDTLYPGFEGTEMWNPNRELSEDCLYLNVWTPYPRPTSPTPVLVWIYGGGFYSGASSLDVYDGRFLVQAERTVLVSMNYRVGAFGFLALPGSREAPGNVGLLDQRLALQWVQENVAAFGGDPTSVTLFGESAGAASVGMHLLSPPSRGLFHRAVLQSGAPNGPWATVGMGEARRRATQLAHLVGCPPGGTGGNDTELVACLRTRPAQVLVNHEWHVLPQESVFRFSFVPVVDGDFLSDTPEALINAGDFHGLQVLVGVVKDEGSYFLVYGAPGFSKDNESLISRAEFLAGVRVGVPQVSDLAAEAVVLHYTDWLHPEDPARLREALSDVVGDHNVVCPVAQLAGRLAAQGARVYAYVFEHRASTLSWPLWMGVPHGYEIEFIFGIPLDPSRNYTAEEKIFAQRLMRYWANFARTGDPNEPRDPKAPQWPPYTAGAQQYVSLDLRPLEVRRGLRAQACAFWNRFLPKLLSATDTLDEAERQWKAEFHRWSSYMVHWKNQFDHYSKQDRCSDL

C=CC(=O)OCCCCCCCC
inactive: all assays above

CN(C)c1cc(NC(=O)CNC(C)(C)C)c(O)c2c1C[C@H]1C[C@H]3[C@H](N(C)C)C(=O)C(C(N)=O)=C(O)[C@@]3(O)C(=O)C1=C2O
inactive: all assays above

COc1ccc(Nc2ccc(OC)cc2)cc1
inactive: all assays above

CCC(C)(C)C
inactive: all assays above

CC1(C)Cc2cccc(N)c2O1
inactive: all assays above

c1ccc2cc(Nc3ccc(Nc4ccc5ccccc5c4)cc3)ccc2c1
inactive: all assays above

OCCN1CCN(CCCN2c3ccccc3C=Cc3ccccc32)CC1
inactive: all assays above

Clc1ccccc1C(c1ccccc1)(c1ccccc1)n1ccnc1
inactive: all assays above

CCOC(=O)[C@H](O)[C@@H](O)C(=O)OCC
inactive: all assays above

CO[Si](C)(C)OC
inactive: all assays above

CC(COCCO)OCCO (stereo not given)
inactive: all assays above

N#Cc1ccc(C(=O)O)cc1
inactive: all assays above

CCC(CC)C(=O)O
inactive: all assays above

COc1cc(O)c(C(=O)c2ccccc2)cc1S(=O)(=O)O
inactive: all assays above

C[C@]12C[C@H](O)[C@H]3[C@@H](CCC4=CC(=O)CC[C@@]43C)[C@@H]1CC[C@@H]2C(=O)CO
inactive: all assays above

O=S(=O)(O)c1ccc2cc(O)ccc2c1
inactive: all assays above

Cc1cccc2n[nH]nc12
inactive: all assays above

C[C@H](CCC(=O)O)[C@H]1CC[C@H]2[C@@H]3CC[C@@H]4C[C@H](O)CC[C@]4(C)[C@H]3CC[C@]12C
inactive: all assays above

O=C(O)CCC(=O)OC[C@@H](NC(=O)C(Cl)Cl)[C@H](O)c1ccc([N+](=O)[O-])cc1
inactive: all assays above

O=C1c2ccccc2CCc2ccccc21
inactive: all assays above

COc1cc2c(cc1N)oc1ccccc12
inactive: all assays above

CCOC(=O)Cc1cccc2ccccc12
inactive: all assays above

c1ccc(CSCc2ccccc2)cc1
inactive: all assays above

CCC(=O)OC(C)c1ccccc1 (stereo not given)
inactive: all assays above

C1CCN(CN2CCCCC2)CC1
inactive: all assays above

CCCCCCCC(=O)[O-].CCCCCCCC(=O)[O-].[Zn+2]
inactive: all assays above

C=C(C)C(=O)OCCN(C)C
inactive: all assays above

CCCCCCCCCCCCCCCCC(=O)O
inactive: all assays above

O=C(Nc1ccccc1)OCC(CN1CCCCC1)OC(=O)Nc1ccccc1 (stereo not given)
inactive: all assays above

OC[C@@H](O)[C@H](O)[C@H](O)[C@@H](O)CO
inactive: all assays above

O=C(O)c1ccco1
inactive: all assays above

CCCCC1CCC(O)CC1 (stereo not given)
inactive: all assays above

CC(C)(C)c1ccc(CCC=O)cc1
inactive: all assays above

C=C1C[C@H]2[C@@H]3C=C(C)C4=CC(=O)CC[C@]4(C)[C@H]3CC[C@]2(C)[C@@]1(OC(C)=O)C(C)=O
inactive: all assays above

CCC(C)COC(C)=O (stereo not given)
inactive: all assays above

CC(C)=CCCC(C)CC(=O)O (stereo not given)
inactive: all assays above

C[C@]12CC[C@@H]3c4ccc(O)cc4CC[C@H]3[C@@H]1CC[C@@H]2OC(=O)CCC1CCCC1
inactive: all assays above

CCCc1c(OCCCOc2ccc(OCC(=O)O)cc2)ccc(C(C)=O)c1O
inactive: all assays above

C=C(C)C(=O)OCc1ccccc1
inactive: all assays above

CCn1c2ccccc2c2cc([N+](=O)[O-])ccc21
inactive: all assays above

O=C(O)Cc1c(Cl)ccc(Cl)c1Cl
inactive: all assays above

Oc1ccc(Cc2ccccc2)cc1
inactive: all assays above

CC(C)CCCCCCN
inactive: all assays above

CC(C)=CCCC(C)CCOC=O (stereo not given)
inactive: all assays above

O=C(O)CCC(=O)O
inactive: all assays above

BrC(Br)C(Br)Br
inactive: all assays above

CN1C(=O)c2ccccc2C1=O
inactive: all assays above

O=S1(=O)CC=CC1
inactive: all assays above

C[C@H]1COc2c(C3(N)CC3)c(F)cc3c(=O)c(C(=O)O)cn1c23
inactive: all assays above

CCOC(=O)Oc1ccc(CCNC(=O)[C@H](CCSC)NC(C)=O)cc1OC(=O)OCC
inactive: all assays above

COc1ccc(C(C)=O)cc1
inactive: all assays above

COc1ccc(C(=O)c2ccc(C)cc2)c(O)c1
inactive: all assays above

CNC(=O)c1c(I)c(NC(=O)CCCCC(=O)Nc2c(I)c(C(=O)O)c(I)c(C(=O)NC)c2I)c(I)c(C(=O)O)c1I
inactive: all assays above

CCCCC=O
inactive: all assays above

NCCCCCC(=O)O
inactive: all assays above

CC(C)(C)c1nnc(NS(=O)(=O)c2ccccc2)s1
inactive: all assays above

CN1C(=O)CC[C@H]1c1cccnc1
inactive: all assays above

CCOc1ccccc1OCC1CNCCO1 (stereo not given)
inactive: all assays above

CC(=O)OC(C)(C)C1CC=C(C)CC1 (stereo not given)
inactive: all assays above

CCOC(=O)C1=C(C)NC(C)=C(C(=O)OC)C1c1cccc([N+](=O)[O-])c1 (stereo not given)
inactive: all assays above
